Our source for the growth values is PubChem BioAssay (NCI).

SMILES strings stand for the structures. About 83,000 compounds went through this panel and 20% of them were active in at least one assay; those are over-represented in the sample as a whole.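 Each cell line was grown in a 96-well plate and treated with one concentration of compound for 48 hours. Values below 10 were considered active.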 A number with no mark means an inactive call. Activity calls are given as the source filed them.

Holding throughout (test): NCI-60 one-dose screen, 48 h (100 = growth as untreated, 0 = no growth, -100 = all killed)
For test [1], the system named is NCI-H226 lung. To be noted: 10 µM unless noted.
Test [2] relates to NCI-H322M lung. Particulars: 10 µM unless noted.
Test [3] deals with MALME-3M melanoma. Particulars: 10 µM unless noted.
Test [4] concerns HT29 colon. Particulars: 10 µM unless noted.
The test system of test [5] is SNB-75 CNS. To be noted: 10 µM unless noted.
The subject of test [6] is PC-3 prostate. Particulars: 10 µM unless noted.
The subject of test [7] is SK-MEL-5 melanoma. Particulars: 10 µM unless noted.
Test [8] relates to CAKI-1 renal. Particulars: 10 µM unless noted.
Test [9] relates to RPMI-8226 leukemia. Particulars: 10 µM unless noted.
Test [10] deals with OVCAR-5 ovarian. Particulars: 10 µM unless noted.
For test [11], the system named is IGROV1 ovarian. Particulars: 10 µM.
For test [12], the system named is HS 578T breast. To be noted: 10 µM unless noted.
In test [13] the test system is MCF7 breast. Particulars: 10 µM unless noted.
The subject of test [14] is HOP-92 NSCLC. To be noted: 10 µM unless noted.
The test system of test [15] is NCI-H522 lung. Particulars: 10 µM unless noted.
Test [16] relates to COLO 205 colon. Particulars: 10 µM.
Test [17] deals with CCRF-CEM leukemia. To be noted: 10 µM unless noted.
Test [18] concerns EKVX NSCLC. Particulars: 10 µM unless noted.
For test [19], the system named is OVCAR-3 ovarian. To be noted: 10 µM unless noted.

Take `OB([O][Hg][c]1ccccc1)[O][Hg][c]1ccccc1`: the growth in test [1] was 54.9%; in test [2] it was -22.4% (active); in test [3] it was -88.1% (active); in test [4], -55.8% (active); in [5], -56% (active); in test [6], -60.4% (active). Also, the growth was -96.7% (active) in test [7]; -92.4% (active) in [8]; -44.4% (active) in test [9]; -64% (active) in [10]; -54.3% (active) in [11]; -5.59% (active) in [12]. For the same molecule, the growth in [13] was -39.4% (active).
For `O=C1c2ccccc2C(=O)N1[N+](=O)[O-]`, the growth in test [1] is 95.6%; in [2] it was 84.4%; in test [14], 91.1%; in test [15] it was 88.7%; in test [16], 116%; in [3], 89.4%. For the same molecule, the growth was 102% in test [4]; 103% in test [5]; 94.9% in test [6]; 104% in test [7]; 106% in test [8]; 90% in [17]. Also, the growth is 101% in test [9], 112% in test [10], 109% in [11] and 106% in test [12].
Consider `O=C1NC(=O)C(O)(C2(O)C(=O)NC(=O)NC2=O)C(=O)N1`, for which the growth in test [1] was 99.5%; in test [2], 132%; in test [16], 79.9%; in [3], 57.9%; in test [4], 104%; in test [5], 94%. In addition, the growth was 89.2% in test [6]; 86.7% in test [7]; 110% in test [18]; 70.1% in [17]; 88.1% in test [10]; 115% in [19]. Also, the growth in [12] is 99%.
For the molecule `C=CC(O)CN1CC1CC` (stereo unspecified), the growth is 105% in test [1]; 106% in [2]; 114% in test [16]; 110% in [3]; 85.1% in test [5]; 98.1% in test [6]. In addition, the growth in [7] is 115%; in test [18], 102%; in [17], 116%; in test [10], 104%; in test [11], 108%; in test [19], 111%. Further, the growth in test [12] is 97.3%; in [13], 94.2%.
